From PubChem
TDP1 cell noCPT = qHTS for Inhibitors of human tyrosyl-DNA phosphodiesterase 1 (TDP1): qHTS in cells in absence of CPT. DT40 Tdp1-/- hTDP1 cells, no CPT, ATP luminescence, 48 h. Potency, µM (series often up to 46.2 µM), inactives show top-dose activity change, negative = growth inhibition, usual class: inhibitors. 420,000 tested, 15% active; also: potency is read from the fitted curve at half-maximal effect; % is scaled to controls: 0 for no effect and ±100 for the full control effect; nearly all actives have a fitted effect of over 55% in size
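Stably hTDP1-transfected Tdp1-null chicken DT40 cells were treated with library compounds minus camptothecin and grown for at least 48 hr at 37 °C, after which cellular ATP was quantified by luminescence.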
HepG2 tox = kills HepG2 cells in TGF-b inhibitor counter-screen | HepG2 CAGA-GFP viability, ATP luminescence, 18 h | Potency, µM (doses to about 46.1 µM), inactives show at the top dose activity change, negative = cytotoxicity, most hits filed as cytotoxic | 410,000 tested, 0.76% active | AID 588856; also: potency is read from the fitted curve at half-maximal effect
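CellTiter-Glo luminescence gave cytotoxicity after 18 hours at 37 degrees C. The cells were HepG2 CAGA-GFP in 1% FBS DMEM, stimulated with 500 pg/mL TGF-beta after compound addition. %Activity was normalised to no-cell wells (complete cell-killing) and DMSO (no toxicity), and curves were fitted and classified.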
IL1B secr inh = inflammasome signaling inhibition, IL-1 beta readout; AID 743279; THP-1 LPS/ATP IL-1B secretion, AlphaLISA, 16 h; stronger effect = lower value; activity change, % at 57.5 µM; 360,000 tested, 4.7% active; in the data active = activity change below about -50%; inconclusive = mostly about -30% to -49%; also: % is scaled to controls: 0 for no effect and ±100 for the full control effect
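THP-1 cells pretreated 1 hr with compounds (up to 57.5 uM final), then stimulated with LPS (250 ng/mL final) plus ATP (1.25 mM final); secreted IL-1B measured by AlphaLISA after 16 hr, decreased signal indicating inhibition.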
TGFb SMAD3 inh = TGF-b pathway inhibition. HepG2 CAGA-GFP TGF-b/SMAD3 reporter, GFP fluorescence, 18 h; TGF-beta stimulated, 500 pg/mL final. Potency, µM (titrated, usually from 46.1 µM), for the others: top-dose activity, negative = inhibition, most hits filed as inhibitors. 410,000 tested, 1.2% active; also: potency is read from the fitted curve at half-maximal effect; % is scaled to controls: 0 for no effect and ±100 for the full control effect; nearly all actives have a fitted effect of over 65% in size
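First, reporter cells (HEPG2 CAGA-GFP) rested 2 h at 37 degrees C. Next, compounds were pinned in and TGF-beta added to 500 pg/mL final. After 18 h, GFP was imaged per cell and summed per well.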
DT40 TDP1 CPT = growth inhibition of DT40 Tdp1-/-;hTDP1 cells with camptothecin (screen for TDP1 inhibitors); Potency, µM (titrated, usually from 46.2 µM), for the others: at the highest dose activity change, negative = growth inhibition, usual class: inhibitors; chicken DT40 Tdp1-/-;hTDP1 cells + 20 nM CPT, ATP luminescence, 48 h; 420,000 tested, 12% active; AID 686979; also: potency is read from the fitted curve at half-maximal effect; % is scaled to controls: 0 for no effect and ±100 for the full control effect; nearly all actives have a fitted effect of over 55% in size
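Chicken DT40 Tdp1-/- cells stably complemented with human TDP1 were seeded at 400 cells/well in medium containing 20 nM camptothecin, exposed to pin-transferred compounds, and grown at 37 °C for at least 48 hr. Viability was read as ATP luminescence.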
S-ASM inh = human S-ASM enzyme inhibition; AID 504937; 340,000 tested, 0.006% active; P17405; placental ASM, HMU-PC fluorogenic substrate, 60 min; Potency, µM (top dose mostly 57.5 µM), without a hit: at the top dose activity change, negative = inhibition, usual class: inhibitors; also: potency is read from the fitted curve at half-maximal effect
Target sequence (P17405 47-631 limits assumed): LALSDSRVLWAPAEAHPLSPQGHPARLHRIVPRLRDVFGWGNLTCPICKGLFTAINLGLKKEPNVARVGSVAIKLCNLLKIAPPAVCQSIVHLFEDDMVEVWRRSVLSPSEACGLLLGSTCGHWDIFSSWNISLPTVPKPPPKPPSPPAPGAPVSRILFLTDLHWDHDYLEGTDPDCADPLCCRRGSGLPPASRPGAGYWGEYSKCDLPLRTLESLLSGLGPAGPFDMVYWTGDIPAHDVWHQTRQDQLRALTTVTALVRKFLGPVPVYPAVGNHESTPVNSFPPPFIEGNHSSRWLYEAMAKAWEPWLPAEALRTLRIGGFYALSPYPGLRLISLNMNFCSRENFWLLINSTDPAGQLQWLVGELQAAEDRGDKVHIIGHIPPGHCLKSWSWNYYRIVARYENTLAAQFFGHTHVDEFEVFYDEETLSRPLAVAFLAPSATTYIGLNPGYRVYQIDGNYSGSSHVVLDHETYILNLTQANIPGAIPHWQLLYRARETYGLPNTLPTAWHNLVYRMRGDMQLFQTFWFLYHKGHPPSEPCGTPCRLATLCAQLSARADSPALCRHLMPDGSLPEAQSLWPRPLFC
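Fluorescence read-out (Ex 386 nm, Em 447 nm) after stopping the reaction at pH 10. Enzyme: ASM from human placenta; substrate HMU-PC0, 9 uM final; 60 min, 37 °C. Compound preincubation 10 min, ambient temperature.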
* hit, by the source's call; i = inactive; ? = inconclusive; · = no result shown. In the library only some 19% were active in any assay of this set; here they are far more common. Unless noted, calls follow the shape of the dose curve; as a rule, active = well fitted curve in the direction sought with a large enough effect; inconclusive = small, poorly fitted or top-dose-only effect, or another doubt; inactive = no such curve, though single readings can be large; an effect the other way counts as inactive or inconclusive.

SMILES	TDP1 cell noCPT	HepG2 tox	IL1B secr inh	TGFb SMAD3 inh	DT40 TDP1 CPT	S-ASM inh
CC(C)(C)NC(=S)NNC(=O)c1ccccc1Cl	10µM*	3%	34	0%	15µM*	2%
CCCN(CCC)C(=O)Cn1c(=O)c2sccc2n2c(=S)sc(-c3ccccc3)c12	-12%	-10%	23	23%	-16%	-1%
CCOc1ccc(NC(=O)Cc2ccc(S(=O)(=O)N3CCOCC3)s2)cc1OCC	-2%	-26%	8	8%	-2%	1%
COc1ccc(NC(=O)c2cc(C3CC3)nc3c2c(C)nn3-c2ccccc2)cc1OC	?	-34%	·	?	?	·
COc1cc2c(cc1OC)CN(c1ccc(C(N)=O)cc1[N+](=O)[O-])CC2	?	-8%	?	6%	?	-5%
COc1ccc(N2CCN(C(C)C(=O)N3CCCC3)CC2)cc1 (stereo unspecified)	-4%	7%	17	?	5%	3%
c1ccc(CCn2cccc2)nc1	-6%	-2%	-2	25%	6%	3%
Cc1cc(OCC(=O)N2CCC(C(=O)O)CC2)c2c(C)cc(=O)oc2c1	-7%	-17%	7	3%	7%	-2%
CSc1cccc(CN2CCC(CO)(Cc3ccccc3)CC2)c1	?	2%	-18	-3%	-5%	0%
Oc1ccc2oc3c(c2c1C=NCc1ccncc1)CCCC3	-25%	-5%	7	-23%	-24%	-3%
O=C(CSc1nc(Nc2ccccc2)c2ccccc2n1)c1ccc(Cl)cc1	18µM*	-8%	·	-7%	13µM*	·
CC1(C)C[C@@H]2C[C@@](C)(CN2C(=O)c2cc(COc3cccc(C(F)(F)F)c3)on2)C1	18µM*	-6%	-61*	?	?	-1%
CCn1nc(C)c(NC(=O)CC23CC4CC(CC(C4)C2)C3)c1C	21µM*	1%	47	-13%	?	-1%
CCc1nc(SCC(=O)N2c3ccccc3CC2C)c2c(C)c(C)sc2n1 (stereo unspecified)	10µM*	-14%	?	?	9.2µM*	-16%
COc1ccccc1NC(=O)N(Cc1ccco1)Cc1cc2cc(C)cc(C)c2[nH]c1=O	15µM*	-2%	?	0%	21µM*	-13%
COc1ccc(C(=O)COC(=O)[C@H](C)NS(=O)(=O)c2ccc(NC(C)=O)cc2)cc1OC	-8%	11%	-93*	12%	-6%	3%
CN(C(=O)/C=C/c1cnc2ccccc2c1)C1CCCCC1	?	-6%	-58*	4%	-19%	-2%
CCCCN(C)c1c(C)nc2ccc(C(=O)NCCOc3ccc(OC)cc3)cn12	18µM*	-17%	-13	-6%	13µM*	·
CC(=O)Nc1ccc(NC(=O)C(=O)c2cn(CC(=O)N3CCCC3)c3ccccc23)cc1	-21%	-30%	9	-11%	0%	-4%
C=CCN=c1sc(C(=O)OC)cc(=O)n1CC=C	-19%	-11%	0	-15%	15µM*	-1%
Cc1ccc(NC(=O)c2sc3nc(C)cc(C)c3c2N)cc1	?	-13%	16	1%	-3%	i
Cc1cc(C)n(-c2cccc(CN3CCC(CO)(Cc4ccccc4)CC3)c2)n1	23µM*	-30%	-71*	-3%	?	2%
CN(C(=O)CSc1nncc2ccccc12)c1ccccc1	-29%	1%	-87*	-5%	-2%	5%
CCOC(=O)c1ccc(NC(=O)CSc2cn(CC(=O)N3CCCC3)c3ccccc23)cc1	18µM*	-16%	·	?	?	·
OCCN1CCN(Cc2ccc3c(c2)CN(Cc2cccn2-c2ccccn2)CCO3)CC1	-20%	·	·	·	-5%	·
SMILES	TDP1 cell noCPT	HepG2 tox	IL1B secr inh	TGFb SMAD3 inh	DT40 TDP1 CPT	S-ASM inh
CCS(=O)(=O)N1CCc2cc(C(=O)Nc3cccc(C)c3C)ccc21	?	-8%	·	2%	?	·
CCCS(=O)(=O)NC(=O)C1(C)CCN(C(=O)c2c(-c3ccccc3)noc2C)C1 (stereo unspecified)	-3%	11%	3	-2%	6%	·
Cn1c(=O)oc2cc(S(=O)(=O)N3CCCC(C(=O)Nc4ccc(Br)cc4F)C3)ccc21 (stereo unspecified)	-29%	-8%	·	-9%	-19%	·
COc1ccc(/C=C2\Oc3cc(OC(=O)N4CCOCC4)ccc3C2=O)cc1	13µM*	9%	-1	9%	18µM*	299%
COc1ccc(CC(=O)Nc2ccccc2-c2ccccc2)cc1OC	21µM*	-7%	-28	-2%	16µM*	-3%
Cc1nnc(N2CCN(c3cccc(Cl)c3)CC2)c2c1nnn2Cc1ccc(F)cc1	?	1%	·	4%	-30%	·
COc1ccccc1CCNC(=O)c1cc2c(=O)n3cccc(C)c3nc2n1C	-27%	4%	·	-15%	-26%	·
COc1ccccc1N1CCN(C(c2cccs2)C(C)NC(=O)C(=O)N2CCOCC2)CC1 (stereo unspecified)	16%	-30%	2	0%	-4%	5%
O=C(CSc1nc2c(c(C(F)(F)F)n1)CCc1ccccc1-2)NCc1ccco1	26µM*	-9%	29	-3%	16µM*	-2%
CCCN(CCC)C(=O)Cn1c(=O)n(-c2ccc(C)cc2)c(=O)c2ccc(C(=O)NCc3ccccc3Cl)cc21	?	-28%	·	-9%	?	·
COc1ccc(C2CC(O)(c3ccccc3)Oc3cc(OC)c(OC)c(OC)c32)cc1 (stereo unspecified)	?	-36%	0	?	?	-6%
COc1ccc(-n2c(=O)c(-c3cc(F)cc(F)c3)nc3cnc(N4CCNCC4)nc32)cc1	21µM*	·	·	·	15µM*	·
CC(=O)NC(Cc1cccc(F)c1)C(=O)NC1CCN(C(=O)Nc2ccccc2)CC1 (stereo unspecified)	4%	39%	-9	50%	1%	-3%
CC(=O)c1ccc(OCCCC(=O)NNC(=O)c2ccccn2)cc1	15µM*	-2%	138	13%	?	2%
CN(Cc1ccccc1Cl)C(=O)c1cc2ccccc2o1	?	-29%	-22	9%	?	-2%
